Rows were chosen to be rich in hits. Some 11% of all compounds tested hit in one or more screens of this group.
JMJD2A Tudor: inhibitors of human JMJD2A Tudor domain; O75164; AlphaScreen JMJD2A-Tudor / H3K4me3 peptide binding; Potency, µM (highest dose often 114 µM), hits mostly inhibitors; 390,000 tested, 4.4% active; AID 504339; also: nearly all actives have a fitted effect of over 50% in size
L3MBTL1 block: blocks human L3MBTL1 | 230,000 tested, 0.66% active | AlphaScreen L3MBTL1–H3K9me1 peptide binding | AID 485360 | Potency, µM (titrated, usually from 57.1 µM), actives largely listed as inhibitors; also: nearly all actives have a fitted effect of over 60% in size
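AlphaScreen assay: L3MBTL1 (50 nM final) was preincubated 30 min at room temperature with biotinylated H3(1-15)K9me1 peptide (75 nM final), then 30 min with library compounds; streptavidin donor and nickel chelate acceptor beads (10 ug/mL final) added, 30 min dark.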
BAZ2B inh: blocks human BAZ2B; Q9UIF8; AlphaScreen BAZ2B-H3K14Ac peptide displacement; Potency, µM (titrated, usually from 114 µM), actives largely listed as inhibitors; 360,000 tested, 4.4% active; also: nearly all actives have a fitted effect of over 60% in size
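Multi-concentration screen (max 110 uM) measuring displacement of acetylated histone H3 peptide from BAZ2B by AlphaScreen, using 50 nM protein, 50 nM peptide and 10 ug/mL streptavidin donor plus Ni-chelate acceptor beads.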
HP1b binding inh: HP1-beta chromodomain-methylated histone interaction inhibition; AlphaScreen HP1-beta / biotin-H3K9me3 peptide binding; Potency, µM (doses to about 114 µM), actives largely listed as inhibitors; 390,000 tested, 0.56% active; also: nearly all actives have a fitted effect of over 70% in size
Target sequence (P83916 whole entry, looked up): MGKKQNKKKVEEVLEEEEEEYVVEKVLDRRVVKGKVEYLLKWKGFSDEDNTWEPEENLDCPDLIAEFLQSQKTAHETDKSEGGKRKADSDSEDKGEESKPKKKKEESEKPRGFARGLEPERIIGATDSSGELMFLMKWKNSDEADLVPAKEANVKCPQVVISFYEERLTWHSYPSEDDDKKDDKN
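Compound inhibition of the preformed complex between 50 nM HP1-beta and 50 nM biotinylated H3K9me3 peptide was read by AlphaScreen. Buffer was PBS pH 7.4 with 0.01% Tween-20. Incubations ran 30 min at room temperature, with 10 ug/mL donor/acceptor beads.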
G9a inh: inhibitors of human histone lysine methyltransferase G9a | Q96KQ7 | G9a H3K9 monomethylation, AlphaScreen, 2 h | Potency, µM (titrated, usually from 102 µM), usual class: inhibitors | 350,000 tested, 8.8% active | AID 504332; also: nearly all actives have a fitted effect of over 75% in size
Target sequence (Q96KQ7 913-1193 limits assumed): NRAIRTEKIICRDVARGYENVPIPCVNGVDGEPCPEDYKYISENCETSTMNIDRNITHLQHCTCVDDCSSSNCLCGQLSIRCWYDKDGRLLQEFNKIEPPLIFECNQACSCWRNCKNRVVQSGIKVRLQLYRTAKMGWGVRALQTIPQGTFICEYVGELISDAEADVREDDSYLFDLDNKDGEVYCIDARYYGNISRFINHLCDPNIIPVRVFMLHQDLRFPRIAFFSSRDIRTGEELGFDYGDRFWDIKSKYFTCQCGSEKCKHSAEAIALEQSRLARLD
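Signal arises when biotinylated H3K9 peptide, once monomethylated, bridges streptavidin donor and antibody-captured acceptor beads. Enzyme at 20 nM was preincubated 15 min with test compounds; peptide 500 nM and SAM 20 uM then reacted for 2 h.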
Numbers stand for hits; . = inactive; ? = inconclusive; / = no result given; [ ] = another dose, or the depositor's remark. Calls follow the shape of the dose curve; as a rule, active = well fitted inhibition curve with a large enough effect; inconclusive = small, poorly fitted or top-dose-only effect; inactive = no such curve, though single readings can be large or run the other way.

SMILES | JMJD2A Tudor | L3MBTL1 block | BAZ2B inh | HP1b binding inh | G9a inh
COC(=O)c1ccc(NC(=O)NC(C)c2c(-n3cccc3)sc(C)c2C)cc1 (stereo not drawn) | . | / | ? | . | .
Cc1ccc(Cn2ccn(CC(=O)Nc3ccccc3C(F)(F)F)c(=O)c2=O)cc1 | . | / | . | . | .
Nc1nonc1C(=O)N/N=C/c1ccc(-c2ccc(Cl)c(C(=O)O)c2)o1 | . | . | 79µM | . | 32µM
CC1CCCCC1NS(=O)(=O)c1ccc(S(=O)(=O)NCc2ccncc2)cc1 (stereo not drawn) | . | . | ? | . | 18µM
CC(=O)c1ccc(-c2cccc(-c3nc4ccccn4c3NC3CCCCC3)c2)cc1 | ? | . | 39.8µM | . | .[2.33 µM]
CC1CCCCN1S(=O)(=O)c1ccc([N+](=O)[O-])cc1 (stereo not drawn) | . | . | . | . | /
CC1CN(C2CCN(S(=O)(=O)c3ccc4ccccc4c3)CC2)CC(C)O1 (stereo not drawn) | ? | . | 44.7µM | ? | 6.31µM
CCCCN(C)CC(O)Cn1cc(/C=C/C(=O)c2ccc(OC)c(OC)c2)c2ccccc21 (stereo not drawn) | ? | / | ? | . | .
CN(C)c1ccc(NC(=O)c2ccc(Cn3cc([N+](=O)[O-])cn3)cc2)cc1 | 50.1µM | / | 25.1µM | 44.7µM | 14.1µM
COc1ccc(N(Cc2cccs2)C(=O)COc2cc(C)c(Cl)c(C)c2)cc1 | . | / | . | . | .
Cc1[nH]n(-c2ccccc2)c(=O)c1N=Nc1ccc(Cl)cc1 | ? | .[2.29 µM] | ? | . | .[0.501 µM]
Fc1ccc(COc2ccc(Br)cc2CNCC2CCCO2)cc1 (stereo not drawn) | . | . | . | . | 50.1µM
COc1cccc(-n2ccnc2SCC(=O)NCc2ccccc2)c1 | . | . | . | . | ?
O=C(COC(=O)C1CC1)Nc1ncc(Cl)cc1Cl | ? | ? | ? | . | ?
COc1cccc(C(=O)Nc2ccc(-n3nncc3-c3ccccc3)cc2)c1OC | ? | / | . | . | .
COc1ccc(CC(=O)N2CCN(c3ccccc3F)CC2)cc1OC | . | . | . | . | .
COc1cc2[nH]c(=S)n(C3CC3)c(=O)c2cc1OC | . | . | . | . | 17.8µM
CCCCN(C)CCNC(=O)CN1C(=O)CSc2ccc(S(=O)(=O)N3CCCC3)cc21 | . | / | . | . | .
COC(=O)C(CSCc1ccccc1)NC(=O)CSc1nc(C)cc(=O)[nH]1 (stereo not drawn) | 50µM | / | . | . | .
COc1ccccc1CNC(=O)CCNS(=O)(=O)c1ccc2[nH]c(=O)oc2c1 | 39.8µM | / | . | . | .
O=C(C[C@H]1C/C=C\CC[C@@H](Cc2ccc(F)cc2)C(=O)OCCNC1=O)NCCO | . | . | / | . | /
CN(C)c1ccc(CNc2nc(-c3ccco3)nn2C(=O)c2cccc([N+](=O)[O-])c2)cc1 | 45µM | / | 35µM | ? | 7.9µM
Cc1ccc(F)cc1NC(=O)COC(=O)C1CCN(c2ccc(C(F)(F)F)cn2)CC1 | . | . | . | . | ?
Cc1cc(C)c(NC(=O)C(C)n2nc(-c3ccc(C)c(C)c3)ccc2=O)c(C)c1 (stereo not drawn) | . | / | ? | . | .
O=c1c(N2CCN(c3cccc(C(F)(F)F)c3)CC2)csc2ccccc12 | 44.7µM | / | . | . | ?
SMILES | JMJD2A Tudor | L3MBTL1 block | BAZ2B inh | HP1b binding inh | G9a inh
O=C(CSc1nnc(-c2cccs2)n1CC1CCCO1)c1cc2ccccc2o1 (stereo not drawn) | . | . | . | . | 44.7µM
Cc1ccc(C)c(C(=O)CCC(=O)Nc2ccc(N3CCN(C)CC3)cc2C)c1 | . | . | / | . | /
COc1ccc2nc(NC(=O)C34CC5CC(CC(NC(C)=O)(C5)C3)C4)sc2c1 | . | / | . | . | /
Cc1ccc2nc(-c3ccc(NS(=O)(=O)c4ccccc4)cc3)sc2c1 | . | . | . | . | .
CSc1n[nH]c(NC(C)=O)n1 | 11µM | . | ? | . | .
COc1ccc(/C=C/C(=O)c2ccc3ccccc3c2O)cc1CN1CCOCC1 | ? | . | 14.1µM | ? | 6.31µM
COc1ccc(NC(=O)CSc2nc(O)cc(=O)[nH]2)c(OC)c1 | .[11.4 µM] | / | . | . | .[12.7 µM]
Cc1ccc(-c2nc3cnccn3c2Nc2ccc(C(C)C)cc2)o1 | 45µM | / | / | ? | /
CC1=C(C(=O)Nc2ccccc2)C2(CCCCC2)C(C#N)=C(SCC(N)=O)N1 | 14.1µM | / | ? | . | .

High-throughput results deposited in PubChem by National Center for Advancing Translational Sciences (NCATS).
